Screening data (PubChem)
FAS-TE inh: FAS thioesterase domain inhibitors, primary screen, biochemical, fluorescence intensity, uHTS; Fatty acid synthase (Homo sapiens), P49327; recombinant FAS-TE, OMFH fluorogenic substrate, fluorescence endpoint; inhibition, % at 15 µM; actives 0.67% (n = 360,000);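 active = compounds whose normalised, plate-corrected inhibition of enzyme fluorescence in the single-dose primary screen is 50% or more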
Target sequence (P49327 whole entry, looked up, the tested form may be a part): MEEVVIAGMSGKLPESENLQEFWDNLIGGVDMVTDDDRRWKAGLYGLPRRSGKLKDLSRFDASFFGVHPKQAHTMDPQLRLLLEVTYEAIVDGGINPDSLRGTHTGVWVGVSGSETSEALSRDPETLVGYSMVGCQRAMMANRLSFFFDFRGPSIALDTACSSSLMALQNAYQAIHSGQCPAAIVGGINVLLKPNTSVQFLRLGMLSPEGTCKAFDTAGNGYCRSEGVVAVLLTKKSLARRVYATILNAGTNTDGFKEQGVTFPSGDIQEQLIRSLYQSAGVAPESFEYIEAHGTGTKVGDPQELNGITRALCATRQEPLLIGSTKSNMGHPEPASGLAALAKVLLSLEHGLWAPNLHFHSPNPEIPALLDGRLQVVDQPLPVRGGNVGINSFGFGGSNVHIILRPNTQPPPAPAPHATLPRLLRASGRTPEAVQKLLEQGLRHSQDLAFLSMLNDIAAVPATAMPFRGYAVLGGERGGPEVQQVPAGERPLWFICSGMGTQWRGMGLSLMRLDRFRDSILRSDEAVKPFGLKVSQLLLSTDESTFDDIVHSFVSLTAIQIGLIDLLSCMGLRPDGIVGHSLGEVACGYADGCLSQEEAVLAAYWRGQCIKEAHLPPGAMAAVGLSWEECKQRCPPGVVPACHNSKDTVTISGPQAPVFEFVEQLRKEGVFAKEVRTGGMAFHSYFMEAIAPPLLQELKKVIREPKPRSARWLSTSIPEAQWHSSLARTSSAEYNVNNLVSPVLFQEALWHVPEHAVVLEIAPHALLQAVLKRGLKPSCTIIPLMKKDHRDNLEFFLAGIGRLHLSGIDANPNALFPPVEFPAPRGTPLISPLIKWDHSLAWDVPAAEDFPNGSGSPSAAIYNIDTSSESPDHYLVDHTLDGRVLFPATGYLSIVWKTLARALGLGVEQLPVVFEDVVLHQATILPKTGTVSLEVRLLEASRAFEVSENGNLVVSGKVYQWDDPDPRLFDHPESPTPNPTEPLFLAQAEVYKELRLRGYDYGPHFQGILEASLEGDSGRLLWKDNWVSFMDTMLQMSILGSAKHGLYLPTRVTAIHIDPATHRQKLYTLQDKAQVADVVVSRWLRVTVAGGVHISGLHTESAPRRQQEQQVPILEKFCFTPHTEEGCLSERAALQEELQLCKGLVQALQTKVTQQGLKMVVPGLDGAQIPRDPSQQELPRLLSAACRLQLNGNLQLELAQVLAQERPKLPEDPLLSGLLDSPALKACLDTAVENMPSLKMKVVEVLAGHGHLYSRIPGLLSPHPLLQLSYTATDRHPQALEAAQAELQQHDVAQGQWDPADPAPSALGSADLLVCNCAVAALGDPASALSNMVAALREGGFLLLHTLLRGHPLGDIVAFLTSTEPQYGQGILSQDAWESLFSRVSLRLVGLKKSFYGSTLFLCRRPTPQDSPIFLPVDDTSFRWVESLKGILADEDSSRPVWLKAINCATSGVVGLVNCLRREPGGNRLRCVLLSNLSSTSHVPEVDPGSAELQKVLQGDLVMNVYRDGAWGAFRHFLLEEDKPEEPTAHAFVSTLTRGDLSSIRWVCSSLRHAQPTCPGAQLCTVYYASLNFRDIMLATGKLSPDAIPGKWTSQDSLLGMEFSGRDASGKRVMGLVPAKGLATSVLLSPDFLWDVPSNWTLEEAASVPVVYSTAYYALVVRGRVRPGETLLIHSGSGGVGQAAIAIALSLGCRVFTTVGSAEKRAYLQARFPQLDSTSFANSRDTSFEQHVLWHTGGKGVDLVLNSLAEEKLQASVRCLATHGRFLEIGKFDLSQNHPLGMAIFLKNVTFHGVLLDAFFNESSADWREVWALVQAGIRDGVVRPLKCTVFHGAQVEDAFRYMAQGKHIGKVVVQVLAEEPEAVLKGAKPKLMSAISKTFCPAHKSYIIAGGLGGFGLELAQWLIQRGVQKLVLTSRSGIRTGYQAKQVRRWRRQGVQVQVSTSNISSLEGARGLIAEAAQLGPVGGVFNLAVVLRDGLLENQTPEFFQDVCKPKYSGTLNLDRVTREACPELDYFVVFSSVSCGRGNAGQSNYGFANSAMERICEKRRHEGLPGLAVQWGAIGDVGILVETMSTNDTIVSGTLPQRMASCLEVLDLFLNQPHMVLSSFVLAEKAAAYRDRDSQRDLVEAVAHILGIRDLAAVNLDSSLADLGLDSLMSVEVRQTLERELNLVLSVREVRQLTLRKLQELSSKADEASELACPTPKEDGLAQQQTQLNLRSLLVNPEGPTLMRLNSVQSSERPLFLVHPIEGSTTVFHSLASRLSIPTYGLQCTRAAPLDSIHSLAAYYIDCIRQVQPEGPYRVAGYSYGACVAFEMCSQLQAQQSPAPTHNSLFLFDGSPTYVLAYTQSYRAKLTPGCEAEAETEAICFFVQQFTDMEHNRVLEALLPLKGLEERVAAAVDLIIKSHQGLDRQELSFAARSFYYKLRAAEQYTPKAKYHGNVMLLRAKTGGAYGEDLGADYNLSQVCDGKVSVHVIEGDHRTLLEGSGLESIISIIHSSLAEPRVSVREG
proKLK7 act: proKLK7 zymogen activators, primary screen, biochemical, fluorescence intensity. activation, % at 7 µM. AID 652039, 2013. Kallikrein-7 (Homo sapiens), P49862. purified proKLK7, EDANS-DABCYL substrate fluorescence; 100% is mature enzyme control, 0% vehicle. actives 0.9% (n = 370,000);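 active = activation above the mean of all tested compounds plus 3 SD, computed per campaign excluding outliers beyond control limits, cut at about 13% in these data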
SMARCA2 act: SMARCA2 (BRM) function activators, primary screen, cell-based, luminescence, high throughput; AID 652017, 2013; actives 1% (n = 370,000); MG213 cells, MMTV-luciferase reporter, dexamethasone, overnight; activation, % at 9.1 µM; in the data active = activation above about 7.8%
FXN GAA850 act: FXN promoter activators, primary screen, cell-based, luciferase luminescence, HEK293 lucGAA850; activation, % at 6 µM; HEK293 lucGAA850 FXN promoter luciferase reporter, 24 h; percent of 10 µM SAHA response; actives 0.56% (n = 360,000); AID 540364, 2011;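 active = activation above the average of all compounds screened plus 3 SD, cutoff fixed separately per campaign, cut at about 7.5% in these data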
KLK7 act conf: proKLK7 zymogen activators, confirmation, biochemical, fluorescence intensity, triplicate. shares compounds with proKLK7 act. activation, % at 7 µM. actives 68% (n = 3,200). AID 686949, 2013. purified proKLK7, EDANS-DABCYL substrate fluorescence; scaled: vehicle 0, mature enzyme 100;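 active = activation, as change over the incubation, above the mean of all tested compounds plus 3 SD, cut at about 13% in these data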
EDANS-DABCYL int: EDANS-DABCYL substrate optical interference, artefact control for kallikrein-7 zymogen activator project, biochemical, fluorescence intensity, high throughput; no enzyme, 4 h; solvent 0%, active enzyme control 100%; activation, % at 7 µM; actives 80% (n = 3,200); shares compounds with proKLK7 act; AID 686952, 2013;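 active = activation above the all-compound mean plus 3 SD, ignoring values outside control-based bounds, cut at about 4.8% in these data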;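 note: value is the 4 h activation minus the activation read at time zero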
Large screens that a line does not name were inactive (follow-up assays come after a bar, where shown). This is a sample that favours compounds with a hit; in the whole collection about 2.9% have one here.

O=C(CC1Oc2ccccc2NC1=O)NCCCN1CCCC1=O (centres undefined)	none
CC(OC(=O)c1cccc(S(=O)(=O)N2CCN(C)CC2)c1)C(=O)Nc1ccc(C(N)=O)cc1 (centres undefined)	none
O=C(c1cc2c(s1)-c1ccccc1OC2)N1CCN(c2ccccc2)CC1	none
O=C(C1CCN(Cc2ccc(F)cc2)CC1)N1CCN(C/C=C/c2ccccc2)CC1	none
CCc1ccc(-c2cc(C(=O)NN3CCOCC3)c3ccccc3n2)s1	proKLK7 act 49 | KLK7 act conf 79 | EDANS-DABCYL int 68
O=C(COC(=O)CCC(=O)c1cccs1)Nc1ccc(Cl)cn1	none
CC1(C)Oc2ccc3ccc(=O)oc3c2[C@@H](O)[C@H]1O	none
O=C(CN1C(=O)NC2(CCCC2)C1=O)Oc1ccc2ccc(=O)oc2c1	proKLK7 act 67 | KLK7 act conf 63 | EDANS-DABCYL int 72
COc1ccc(C2=NS(=O)(=O)N(C)C(C(=O)NC3CCCC3)=C2)cc1OC	none
C=CCN(CC=C)c1nc2ccccc2nc1C(C#N)C(=O)OCCOC (centres undefined)	proKLK7 act 43 | KLK7 act conf 20 | EDANS-DABCYL int 18
COc1ccccc1Oc1c(C)oc2c(CN(C)C)c(O)ccc2c1=O	proKLK7 act 50.9 | KLK7 act conf 65.7 | EDANS-DABCYL int 71.0
Cc1ccccc1CN1CCN(CC(=O)NCCCN2CCN(c3ccc(F)cc3)CC2)C1=O	none
Cc1ccc(-c2[nH]c(-c3ccc(C(=O)O)cc3)nc2-c2ccccc2)cc1	proKLK7 act 33 | KLK7 act conf 67 | EDANS-DABCYL int 69
O=C(COC(=O)[C@H](Cc1ccccc1)NC(=O)c1cccs1)NC1CCCCC1	none
N#C/C(=C\c1ccncc1)c1nc2c(s1)CCCC2	proKLK7 act 38 | KLK7 act conf 22 | EDANS-DABCYL int 22
CC(C)NC(=O)c1cc2c(=O)n3ccccc3nc2s1	proKLK7 act 75.5 | KLK7 act conf 75.4 | EDANS-DABCYL int 81.4
CCCN1C(=O)c2ccccc2NC1c1cc(OC)c(OC)c(OC)c1 (centres undefined)	proKLK7 act 16.2 | KLK7 act conf inactive | EDANS-DABCYL int 16.1
Cc1[nH]nc2c1C(c1ccc(F)cc1)C1=C(CC(C)(C)CC1=O)N2 (centres undefined)	proKLK7 act 14 | KLK7 act conf inactive | EDANS-DABCYL int 12
COc1ccc(-c2cc(C(=O)N/N=C/c3cccnc3)c3cc(C)cc(C)c3n2)cc1	proKLK7 act 112 | KLK7 act conf inactive | EDANS-DABCYL int inactive
Cc1ccc(C(=O)Nc2cccc(C(F)(F)F)c2)cc1NC(=O)c1ccno1	none
CCc1cc(=O)oc2cc(C)cc(OCC(=O)NC3CC3)c12	none
CCOc1cc(C2C3=C(CCCC3=O)N(CC(=O)O)C3=C2C(=O)CCC3)ccc1OC	none
CC1CCCCC1NC(=O)CN1C(=O)c2cccc(N)c2C1=O (centres undefined)	proKLK7 act 34 | KLK7 act conf 78 | EDANS-DABCYL int 70
COc1ccc(-c2cc(=O)oc3c(C)c(O)c(CN(C)C)cc23)cc1	proKLK7 act 13.8 | KLK7 act conf inactive | EDANS-DABCYL int inactive
COc1cc2c(cc1OC)C(C1C(=O)CC(C)CC1=O)N(C(=O)CCl)CC2 (centres undefined)	proKLK7 act 213 | KLK7 act conf inactive | EDANS-DABCYL int 9.7
COc1ccccc1-c1c(C)oc2c(CN3CCCC(C)C3)c(O)ccc2c1=O (centres undefined)	proKLK7 act 45 | KLK7 act conf 72 | EDANS-DABCYL int 69
O=C(Nc1nccs1)c1ccc(-c2ccc(F)c(Cl)c2)o1	none
CN1c2ccccc2N(C)C1c1c(O)ccc2ccccc12	none
CC(=O)Nc1ccc(S(=O)(=O)C(C#N)c2nc3ccccc3nc2NCCCO)cc1 (centres undefined)	proKLK7 act 39 | KLK7 act conf 53 | EDANS-DABCYL int 69
COc1ccccc1CNC(=O)CN1C(=O)c2cccc(N)c2C1=O	proKLK7 act 50 | KLK7 act conf inactive | EDANS-DABCYL int 44
CCc1cc2c3c(c(=O)oc2cc1O)CCCC3	proKLK7 act 54 | KLK7 act conf 62 | EDANS-DABCYL int 66
Cc1ccc(-n2cc(-c3ccccc3)c3c(=O)[nH]cnc32)cc1	none
O=c1oc2c(CN3CCOCC3)c(O)c(Cl)cc2c2c1CCC2	proKLK7 act 122 | KLK7 act conf 81 | EDANS-DABCYL int 78
Cc1ccc(S(=O)(=O)N2CCN(c3nc(CN4CCCC4)nc4sc(C)c(C)c34)CC2)cc1	none
CC1(C)Oc2ccc3ccc(=O)oc3c2C(/C=N/O)C1=O (centres undefined)	proKLK7 act 27 | KLK7 act conf 17 | EDANS-DABCYL int 18
CCC(=O)N1CCc2cc(S(=O)(=O)N3CCCCC3CC)ccc21 (centres undefined)	none
COc1ccc(NC(=O)C(C)N2c3cccc4cccc(c34)S2(=O)=O)cc1 (centres undefined)	none
O=C1C(=O)N(Cc2ccncc2)C(c2cccc(O)c2)/C1=C(\O)c1ccc2c(c1)OCCO2 (centres undefined)	proKLK7 act 15.4 | KLK7 act conf inactive | EDANS-DABCYL int 7.4
CC(C)OCCCNC(=O)c1cc(-c2cccs2)nc2ccccc12	proKLK7 act 15 | KLK7 act conf 13 | EDANS-DABCYL int 13
Cc1ccc(S(=O)(=O)NN2C(=O)c3ccccc3NC2c2ccccn2)cc1 (centres undefined)	proKLK7 act 20 | KLK7 act conf inactive | EDANS-DABCYL int 4.4
O=C(OC1CCOC1=O)c1cc(-c2cccs2)nc2ccccc12 (centres undefined)	proKLK7 act 275 | KLK7 act conf 139 | EDANS-DABCYL int 189
CCOc1ccccc1-c1ccc(C(=O)NCc2ccc(Cl)cc2)o1	none (no result: FXN GAA850 act)
CCN(CC)C(=O)COc1ccc2c(c1)C(=O)CC(C)(C)O2	proKLK7 act 47.3 | KLK7 act conf 39.9 | EDANS-DABCYL int 71.0
Cc1ccc2c(c1)COc1c3ccc(C(=O)N[C@@H](C)CO)cc3nn1-2	proKLK7 act 14 | KLK7 act conf inactive | EDANS-DABCYL int inactive
COc1cccc(CN(Cc2ccco2)C(c2ccc(F)cc2)c2nnnn2C(C)(C)C)c1 (centres undefined)	none
COc1cc2ncnc(Nc3ccc(F)c(Cl)c3)c2cc1OCCCN1CCOCC1	none (no result: FAS-TE inh, FXN GAA850 act)
N=c1c(C(=O)NC2CCCC2)cc2c(=O)n3ccccc3nc2n1C1CCCC1	proKLK7 act 50.1 | KLK7 act conf inactive | EDANS-DABCYL int inactive
CC(=O)Nc1ccc(S(=O)(=O)C(C#N)c2nc3ccccc3nc2NCCO)cc1 (centres undefined)	proKLK7 act 64 | KLK7 act conf 66 | EDANS-DABCYL int 73
O=C(c1cccn2c(=O)c3cc(Cl)ccc3nc12)N1CCN(Cc2ccc3c(c2)OCO3)CC1	none
